Assay [1] has as its system TRPC4 beta (transient receptor potential cation channel C4), mouse. As to the kind of experiment: TRPC4 cation channel opening, retest – cell-based, Fluo4 calcium, HEK293 TRPC4beta/mu-opioid, duplicates, 10 µM, confirmation (AID 2426).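 On activation: percent rise of integrated ratio over buffer wells lacking compound which define 0%.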 The conditions noted are these: Fluo4 calcium fluorescence, at 10 µM; stronger effect = higher value.
Assay [2] relates to transient receptor potential cation channel C4 beta (TRPC4), mouse. Nature of the assay: TRPC4 cation channel opening, second retest – cell-based, second round, Fluo4, HEK293 TRPC4beta/mu-opioid, 1 µM, confirmation (AID 2461;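 active means primary screen active and over 50% activation in each of two duplicate runs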). Conditions: Fluo4 calcium fluorescence, at 1 µM; stronger effect = higher value.
The test system of assay [3] is TRPC4 (transient receptor potential cation channel C4 beta), mouse. Nature of the assay: potentiation of DAMGO EC20 TRPC4 response – cell-based, second round, Fluo-4, HEK293 TRPC4beta/mu-opioid, 1 µM, confirmation (AID 2554;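 active means primary screen hit whose fluorescence ratio, in both repeats, exceeds the weak agonist control mean by 3 SD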). The conditions noted are these: DAMGO EC20, Fluo-4 calcium flux, at 1 µM; stronger effect = higher value.
Assay [4] concerns TRPC4 beta (transient receptor potential cation channel C4), mouse. As to the kind of experiment: potentiation of DAMGO EC20 TRPC4 response – cell-based, Fluo-4, HEK293 TRPC4beta/mu-opioid, confirmation (AID 2555;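 active means primary screen hit whose calcium fluorescence ratio, in both repeats, exceeds the weak agonist control mean by 3 SD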). Conditions: DAMGO EC20, Fluo-4 calcium flux, at 10 µM; stronger effect = higher value.
Assay [5] addresses Short transient receptor potential channel 4 (Mus musculus) (UniProt Q9QUQ5). Nature of the assay: blockers of DAMGO-evoked TRPC4 calcium flux – cell-based, Fluo4, HEK293 TRPC4beta/mu-opioid, confirmation (AID 2636;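 active means calcium signal cut by more than 3 SD below the full-agonist control yet still positive, in both repeats and the earlier primary screen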). Conditions: at 10 µM; stronger effect = higher value.
For assay [6] the target is unchanged. Nature of the assay: blockers of DAMGO-evoked TRPC4 calcium flux – cell-based, second round, Fluo4, HEK293 TRPC4beta/mu-opioid, 1 µM, confirmation (AID 2637;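 active means calcium signal ratio cut to more than 3 SD under the fully stimulated control mean yet still positive, in both repeats and the primary screen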). The conditions noted are these: at 1 µM; stronger effect = higher value.
Assay [7] shares this target. Nature of the assay: calcium entry via TRPC4 opening agents – cell-based, HEK293 TRPC4/mu-opioid, Fluo-4 calcium, dose response (AID 434937;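 active means primary screen activator hit with a dose response curve and TRPC4 channel activation at any tested dose; inactive means no activation, no dose response, or not a primary hit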).
Assay [8] has the same target. Nature of the assay: potentiation of DAMGO-evoked TRPC4 calcium signal – cell-based, HEK293 TRPC4/mu-opioid, Fluo-4 calcium, EC20 DAMGO, dose response (AID 434941;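 active means earlier screen potentiator hit that boosts the TRPC4 ion channel at some dose, with a dose response; inactive means no potentiation, no dose response, or not a prior hit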;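 further: calcium entry triggered by an EC20 dose of DAMGO at the co-expressed mu-opioid receptor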).
For assay [9] the target is unchanged. Nature of the assay: block of DAMGO-driven TRPC4 calcium entry – cell-based, HEK293 TRPC4/mu-opioid, Fluo-4 calcium, dose response (AID 434942;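 active means primary screen inhibitor hit that blocks the TRPC4 channel at some tested dose, yielding a dose curve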).
Assay [10] deals with Short transient receptor potential channel 6 (Mus musculus) (UniProt Q61143). Nature of the assay: TRPC6 blockade by TRPC4 inhibitor hits – cell-based, HEK293, membrane potential dye, duplicate, selectivity assay for TRPC4 inhibitor project, confirmation (AID 434948;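 active means active in primary screen and both duplicates, each dropping signal beyond three positive-control SD with fluorescence still positive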). The conditions noted are these: HEK293 TRPC6, membrane potential dye fluorescence, at 10 µM, stimulated with maximal-effect acetylcholine; stronger effect = higher value.

Assay [11] has the same target. Nature of the assay: TRPC6 opening by TRPC4 activator hits – cell-based, HEK293, membrane potential dye, duplicate, selectivity assay for TRPC4 activator project, confirmation (AID 434950;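 active means membrane potential signal rise above negative control mean plus 3 SD in both duplicates, also active in the earlier TRPC4 screen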;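 on activation: 0% = buffer only wells and 100% = acetylcholine maximal-effect wells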). The conditions noted are these: HEK293 TRPC6, membrane potential fluorescence, at 10 µM; activation: stronger effect = higher value; outcome: activation.
Assay [12] has the same target. As to the kind of experiment: positive modulators of mouse TRPC6 channel – HEK293 cells, membrane potential dye, duplicate, selectivity assay for TRPC4 potentiator project, confirmation (AID 434952;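 active means compound raising the membrane signal above positive-control mean plus 3 SD in both repeats, and a primary screen hit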). Conditions: HEK293 TRPC6, membrane potential dye fluorescence, at 10 µM, maximal acetylcholine added after compound; stronger effect = higher value.
Assay [13] deals with Short transient receptor potential channel 4 (Mus musculus) (UniProt Q9QUQ5). Nature of the assay: calcium flux activators in TRPC4/5HT1a cells, counter-screen for TRPC4 activator project, cell-based, second counter screen, HEK293 TRPC4/5HT1a, Fluo-4 (AID 434977;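 active means calcium signal rise above buffer-control mean plus 5 SD in both duplicates, and also a hit in the primary screen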;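 on activation: plate controls were assay buffer for no effect and maximal serotonin response for full effect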). Conditions: Fluo-4 calcium flux, at 10 µM; stronger effect = higher value.
Assay [14] can be described thus: serotonin-gated TRPC4 signal block – cell-based, second counter screen, HEK293 TRPC4/5HT1a, Fluo-4, counter-screen for TRPC4 inhibitor project, confirmation (AID 434978;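 active means primary screen active whose calcium signal fell more than 3 SD beyond the full-serotonin control mean in both duplicate plates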;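 on outcome: serotonin given first at submaximal then at maximal dose after compound preincubation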). Conditions: Fluo-4 calcium flux, at 10 µM, serotonin added to trigger calcium flux; stronger effect = higher value.
Assay [15] concerns TRPC4 (mouse), co-expressed with 5HT1a in HEK293. As to the kind of experiment: enhancement of serotonin-evoked TRPC4 response – cell-based, second counter screen, HEK293 TRPC4/5HT1a, Fluo-4, counter-screen for TRPC4 potentiator project, confirmation (AID 434979;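 active means signal rise over 3 SD above mean of control wells given weak agonist, in both repeats and first screen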). The conditions noted are these: Fluo-4 calcium flux, at 10 µM, serotonin added at its EC20 dose; stronger effect = higher value.

Assay [16] is described as follows: nonspecific calcium rise without TRPC4 – cell-based, HEK293 mu-opioid receptor line, counter-screen for TRPC4 activator project, confirmation (AID 449723;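 active means hit in primary screen, with calcium signal over 5 SD above buffer well mean in both duplicates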;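 further: counter screen cells carry the mu-opioid receptor alone and lack TRPC4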). The conditions noted are these: HEK293 mu-opioid cells, Fluo-4 calcium fluorescence, at 10 µM; stronger effect = higher value.
A short description of assay [17]: nonspecific potentiation of DAMGO calcium response – cell-based, HEK293 mu-opioid receptor line, counter-screen for TRPC4 allosteric potentiator project, confirmation (AID 449724;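 active means calcium signal rise more than 3 SD above the low-dose agonist control mean, in both duplicate plates and the primary screen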;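 further: HEK293 cells carrying mu-opioid receptor only with no TRPC4 channel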). The conditions noted are these: HEK293 mu-opioid receptor cells, Fluo-4 calcium flux, at 10 µM, compound added before EC20 DAMGO stimulus; stronger effect = higher value.

For part of these data: Potency and affinity values are given separately. Calls of active or inactive are those of the source.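 How the source made its calls, unless noted: active means fluorescence ratio normalized to control raised more than 50% in primary screen plus both repeat runs; inactive means the rest.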

Short transient receptor potential channel 4 (Mus musculus), sequence (Q9QUQ5 whole entry, looked up): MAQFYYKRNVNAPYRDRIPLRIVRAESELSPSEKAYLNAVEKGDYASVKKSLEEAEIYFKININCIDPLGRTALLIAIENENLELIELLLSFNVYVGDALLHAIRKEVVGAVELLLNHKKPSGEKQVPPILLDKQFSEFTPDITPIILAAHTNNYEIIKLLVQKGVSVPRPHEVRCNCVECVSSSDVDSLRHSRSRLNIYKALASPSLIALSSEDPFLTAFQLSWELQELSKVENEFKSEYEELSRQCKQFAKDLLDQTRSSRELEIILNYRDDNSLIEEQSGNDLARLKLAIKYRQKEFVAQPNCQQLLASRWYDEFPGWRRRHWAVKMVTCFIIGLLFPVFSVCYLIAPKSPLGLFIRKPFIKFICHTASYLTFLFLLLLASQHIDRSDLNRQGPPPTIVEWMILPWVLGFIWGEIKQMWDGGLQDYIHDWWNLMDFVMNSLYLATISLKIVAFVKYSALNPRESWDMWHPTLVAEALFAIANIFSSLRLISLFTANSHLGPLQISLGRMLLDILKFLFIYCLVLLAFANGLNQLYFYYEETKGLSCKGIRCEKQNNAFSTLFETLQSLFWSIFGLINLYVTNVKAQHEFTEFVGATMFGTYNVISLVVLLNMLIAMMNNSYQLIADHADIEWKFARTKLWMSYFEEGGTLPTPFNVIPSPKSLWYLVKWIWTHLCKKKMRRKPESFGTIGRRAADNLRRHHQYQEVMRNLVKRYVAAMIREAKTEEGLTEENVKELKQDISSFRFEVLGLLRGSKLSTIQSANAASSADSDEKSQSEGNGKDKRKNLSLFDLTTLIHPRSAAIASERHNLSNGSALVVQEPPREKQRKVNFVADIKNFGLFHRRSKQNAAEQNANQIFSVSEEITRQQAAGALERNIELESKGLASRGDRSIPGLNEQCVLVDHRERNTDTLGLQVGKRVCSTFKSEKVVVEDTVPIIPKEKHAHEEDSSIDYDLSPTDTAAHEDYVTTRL
Short transient receptor potential channel 6 (Mus musculus), sequence (Q61143 whole entry, looked up): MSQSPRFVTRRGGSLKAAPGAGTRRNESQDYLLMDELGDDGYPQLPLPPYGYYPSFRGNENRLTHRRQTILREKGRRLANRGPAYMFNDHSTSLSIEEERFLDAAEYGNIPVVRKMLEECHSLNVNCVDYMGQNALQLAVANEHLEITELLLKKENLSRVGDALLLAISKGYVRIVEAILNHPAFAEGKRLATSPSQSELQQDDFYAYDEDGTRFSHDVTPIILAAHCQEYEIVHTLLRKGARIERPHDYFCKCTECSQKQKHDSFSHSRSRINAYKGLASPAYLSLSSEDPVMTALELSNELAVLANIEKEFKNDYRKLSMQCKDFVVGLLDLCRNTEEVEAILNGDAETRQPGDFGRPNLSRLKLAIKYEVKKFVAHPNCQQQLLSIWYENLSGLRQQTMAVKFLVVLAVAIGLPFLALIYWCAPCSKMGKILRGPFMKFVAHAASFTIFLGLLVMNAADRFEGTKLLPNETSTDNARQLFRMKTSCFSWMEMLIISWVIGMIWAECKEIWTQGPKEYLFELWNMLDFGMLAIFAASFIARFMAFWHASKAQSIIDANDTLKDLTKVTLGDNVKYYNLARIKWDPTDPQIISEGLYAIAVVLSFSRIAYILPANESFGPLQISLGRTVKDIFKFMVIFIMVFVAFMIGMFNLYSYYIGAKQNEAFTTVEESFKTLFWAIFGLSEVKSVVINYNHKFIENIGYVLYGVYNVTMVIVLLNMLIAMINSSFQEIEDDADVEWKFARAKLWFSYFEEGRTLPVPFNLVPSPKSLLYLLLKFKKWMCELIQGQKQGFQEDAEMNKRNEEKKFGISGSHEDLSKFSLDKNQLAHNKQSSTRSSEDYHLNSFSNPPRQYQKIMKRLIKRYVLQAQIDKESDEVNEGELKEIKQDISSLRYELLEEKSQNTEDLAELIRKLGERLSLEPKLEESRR

For the compound `O/N=C/c1cn(-c2ccccc2)nc1-c1ccc2c(c1)OCCO2`, the result in [1], in assay [2], in [3], in [5], in assay [6] and in assay [7] was inactive. The outcome in [8], in assay [9], in assay [10], in [11], in assay [12] and in assay [13] was inactive. In addition, the result in [14], in assay [16] and in assay [17] was inactive. Besides, the figures for the potentiation in assay [4] and in assay [15] were 16% (active) and 29.3% (active), respectively.

On to `CN1CCCN(Cc2cccc3ccccc23)CC1`, for which the outcome in assay [1], in [2], in assay [4], in [5], in assay [6] and in assay [7] was inactive. Further, the outcome in assay [8], in assay [9], in [10], in assay [11], in assay [12] and in assay [13] was inactive. Also, the outcome in assay [14], in assay [16] and in assay [17] was inactive. The potentiation was 34% (active) in assay [3] and 28.3% (active) in assay [15].

As to `CCOC(=O)C(=NC1CCS(=O)(=O)C1)NNc1ccccc1Cl` (stereo not given), the outcome in [1], in [2], in assay [3], in assay [5], in [6] and in [7] was inactive. Moreover, the outcome in assay [8], in assay [9], in assay [10], in [11], in [12] and in [13] was inactive. For the same compound, the outcome in assay [14], in assay [16] and in assay [17] was inactive. In addition, the potentiation in [4] was 85% (active); in [15] it was 64.7% (active).

In the case of `O=C(N/N=C/c1ccccc1F)NC1CCCCC1`, the activation in assay [1] is 85% (active); in [11], 36.5% (active); in [13], 17.8% (active). In addition, the outcome in [2], in assay [5], in [6], in [7], in assay [8] and in [9] was inactive. Further, the call in assay [10], in assay [12], in assay [14], in assay [16] and in assay [17] was inactive. Moreover, the potentiation in assay [3] is 12% (active); in assay [4], 77% (active); in [15] it was 107% (active).

For the compound `COc1ccc(CCn2c(N)c(C#N)c3nc4ccccc4nc32)cc1OC`, the result in assay [1], in assay [2], in [3], in [4], in assay [5] and in assay [6] was inactive. For the same compound, the result in [7], in assay [8], in [9], in assay [10], in assay [11] and in [12] was inactive. For the same compound, the result in [13], in [14], in assay [15], in assay [16] and in assay [17] was inactive.

For `CCN(CC)CCNC(=O)c1cc2c(-c3cccc(OC)c3)nn(C)c2s1`, the outcome in assay [1], in assay [2], in [3], in [4], in [5] and in assay [6] was inactive. The result in assay [7], in assay [8], in assay [9], in assay [10], in assay [11] and in assay [12] was inactive. Moreover, the result in assay [13], in [14], in [16] and in assay [17] was inactive. Further, in assay [15], the potentiation is 20.8% (active).

Regarding `COC(=O)c1ccccc1NC(=O)CCC(=O)N1CC(C)Oc2ccc(C)cc21` (stereo not given), the outcome in assay [1], in assay [2], in assay [3], in assay [4], in assay [6] and in assay [7] was inactive. Further, the outcome in assay [8], in [9], in assay [10], in assay [11], in assay [12] and in assay [13] was inactive. Besides, the result in assay [15], in assay [16] and in assay [17] was inactive. Further, the inhibition in assay [5] is 75% (active); in [14], 44% (active).

Regarding `CC(C)(C)c1ccc(-c2nc3cc(N)ccc3o2)cc1`, the result in assay [1], in assay [2], in [3], in assay [4], in assay [5] and in [6] was inactive. Besides, the result in assay [7], in assay [8], in [9], in assay [10], in assay [11] and in assay [12] was inactive. The outcome in assay [13], in [14], in [15], in assay [16] and in [17] was inactive.

In the case of `Cc1cc(S(=O)(=O)N2CCC(N3CCCCC3)CC2)ccc1-n1cnnn1`, the result in [1], in assay [2], in assay [5], in assay [6], in assay [7] and in assay [8] was inactive. Besides, the result in assay [9], in [10], in assay [11], in assay [12], in assay [13] and in [14] was inactive. For the same compound, the result in [16] and in assay [17] was inactive. In addition, the potentiation was 11% (active) in assay [3], 11% (active) in assay [4] and 19.1% (active) in assay [15].

As for `CCOC(=O)c1cn(Cc2ccccc2)c(C(=O)OC(C)(C)C)c1O`, the result in [1], in assay [2], in assay [3], in [4], in assay [5] and in assay [6] was inactive. Besides, the outcome in assay [7], in [8], in assay [9], in [10], in [11] and in assay [12] was inactive. For the same compound, the outcome in [14], in assay [15] and in assay [17] was inactive. For the same compound, the results for the activation in [13] and in [16] were 54.1% (active) and 21.1% (active), respectively.

On to `Cc1cc(NC(=O)CCN2CCN(Cc3ccccc3)CC2)ccc1Br`, for which the outcome in assay [1], in [2], in assay [4], in assay [5], in [6] and in assay [7] was inactive. Besides, the outcome in assay [8], in [9], in [10], in assay [11], in assay [12] and in assay [13] was inactive. Moreover, the outcome in assay [14], in [15], in assay [16] and in assay [17] was inactive. The potentiation in [3] is 18% (active).

In the case of `COc1cccc(N2C(=O)CC(N3CCN(CCN=CC4=C(O)CC(C)(C)CC4=O)CC3)C2=O)c1` (stereo not given), the outcome in assay [1], in assay [2], in assay [3], in assay [4], in [5] and in assay [6] was inactive. Also, the result in assay [7], in [8], in assay [9], in [10], in [11] and in assay [12] was inactive. For the same compound, the result in [13], in assay [14], in assay [16] and in [17] was inactive. Besides, the potentiation in [15] is 15.8% (active).

Take `CC(C)c1ccccc1NC(=S)NN(Cc1ccccc1)c1ccccc1`: the result in [1], in assay [2], in assay [3], in [5], in assay [6] and in assay [7] was inactive. Moreover, the outcome in assay [8], in [9], in assay [10], in [11], in assay [12] and in [13] was inactive. The outcome in assay [14], in [16] and in [17] was inactive. Moreover, the potentiation is 10% (active) in assay [4] and 43.9% (active) in [15].

In the case of `CCCCCOc1ccc2oc(=O)c3c(c2c1)CCCN3C(=O)CN1CCCC(C(=O)OCC)C1` (stereo not given), the outcome in assay [1], in [2], in assay [3], in assay [4], in [5] and in assay [6] was inactive. Also, the result in assay [7], in assay [8], in assay [9], in assay [10], in [11] and in assay [12] was inactive. For the same compound, the result in [13], in [14], in [16] and in [17] was inactive. For the same compound, the potentiation in assay [15] was 7.34% (active).

On to `CCC(C(=O)Nc1ccccc1OC)n1c(C(=O)OC)cc2ccsc21` (stereo not given), for which the outcome in assay [1], in assay [2], in assay [3], in assay [5], in [6] and in assay [7] was inactive. For the same compound, the result in assay [8], in [9], in assay [10], in [11], in assay [12] and in [13] was inactive. The result in [14], in assay [16] and in assay [17] was inactive. The potentiation was 17% (active) in assay [4] and 75.5% (active) in assay [15].

The values are drawn from PubChem BioAssay.
